Structures are written as SMILES. Measured potencies and affinities stand elsewhere. A number with no mark means an inactive call.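 How the source made its calls: active means every replicate test run called active, with the signal dropping as expected and potency within twice the top valid dose; inconclusive means test runs disagree, or a flat partial drop or poor fit; inactive means every test run inactive, or effect opposite to expected.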

The assay in a line: inhibitors of PAX8-driven TPO luciferase reporter, dose response, RMG-I cells, cherry-pick (AID 687027). The settings on record: RMG-I TPO-Luc reporter, SteadyGlo luminescence, 24 h; series mostly up to 35 µM; activity change, negative = inhibition: at the top concentration. For orientation: In a reporter assay the amount or activity of a reporter protein is the signal.
For `O=C1c2cccc3c(O)ccc(c23)C(=O)N1c1ccc(Cl)cc1`, the “activity change, negative = inhibition” value was -15.1%.
Take `CC(=O)Nc1ccc(C(=O)CSc2cc(C)c3cccc(C)c3n2)cc1`: the “activity change, negative = inhibition” value was 17.7% [at 16 µM].
In the case of `COc1ccc(C)cc1NC(=O)C1CCCN(S(=O)(=O)c2cccc3nonc23)C1` (centres undefined), the “activity change, negative = inhibition” value is -14%.
Turning to `Fc1ccc(CSc2ccc(-c3ccco3)nn2)cc1`, the “activity change, negative = inhibition” value was 147%.
For `Cc1cccc(OCc2nc(-c3cccnc3)no2)c1` the value was 112% [at 16 µM]; for `O=C(O)CC(NC(=O)C1c2ccccc2Oc2ccccc21)c1ccc(OC2CCCC2)cc1` (centres undefined), -7.28%.
Consider `O=[N+]([O-])c1ccc2nc(SCc3cn4ccccc4n3)[nH]c2c1`, for which the “activity change, negative = inhibition” value was 43.6%.
For `COc1ccc2oc(C)c(C(=O)c3ccc([N+](=O)[O-])cc3)c2c1` the value was 22.7%; for `CN(C(=O)COC(=O)C1CCN(S(=O)(=O)c2c(Cl)cccc2Cl)CC1)C1CCS(=O)(=O)C1` (centres undefined), -18.9%.
For `O=C(Cn1cc(C(F)(F)F)ccc1=O)Nc1ccc2c(c1)OCO2` the value was -5.38%.
As to `O=C(/C=C/c1ccco1)Nc1nc(-c2ccccc2)cs1`, the activity change, negative = inhibition was 99.9% [at 8 µM].
For the compound `O=C(Nc1ccccc1)N1CCCCN2[C@@H](CO)[C@@H](c3ccc(C#Cc4ccccc4)cc3)[C@@H]2C1`, the “activity change, negative = inhibition” value was -31.1% [at 16 µM].
For `CCCCC(=O)N1CCN(c2ccc(OC)cc2[N+](=O)[O-])CC1` the value was -19.4%.
`O=C(CSc1cccc[n+]1[O-])Nc1cc(S(=O)(=O)N2CCOCC2)ccc1N1CCOCC1`: the “activity change, negative = inhibition” value is -3.85%.
For `CCN(C(=O)COC(=O)c1ccc(S(=O)(=O)N2CCCc3ccccc32)cc1)C1CCS(=O)(=O)C1` (centres undefined) the value was -27.7%; for `CN1CCN(C(=S)Nc2ccc(Cl)c(Cl)c2)CC1`, -25.3%.
Consider `CC(=O)N/C(=C\c1ccccc1)C(=O)OCC(=O)NC1CCCC1`, for which the “activity change, negative = inhibition” value is -13.8%.
In the case of `O=C(CCN1C(=O)/C(=C/c2ccccc2Cl)SC1=S)Nc1ccccc1C(=O)O`, the “activity change, negative = inhibition” value was -21%.
For `O=C(CSc1nc2ccccc2s1)NCCOc1ccccc1` the value was 43.7%.
On to `COc1ccc(NC(=O)C[C@H]2C(=O)N(c3ccc(OC)cc3)C[C@@H]2C)cc1`, for which the “activity change, negative = inhibition” value is -17.4%.
For `Nc1ncn([C@H]2C[C@H](O)[C@@H](CO)O2)c(=O)n1` the value was 85.7%; for `Cc1nn(CCO)c2nc(-c3cccs3)cc(C(F)(F)F)c12`, -10.1%; for `Cc1cccc(C(=O)Oc2ccc(/C=N/NC(=O)c3ccccc3O)cc2)c1`, 82.9% [at 16 µM].
In the case of `COc1ccccc1NC1=Nc2cccc3cccc1c23`, the “activity change, negative = inhibition” value is 7%.
As to `O=C(/C=C/c1c(Cl)nc2ccccn12)Nc1ccc(F)cc1`, the “activity change, negative = inhibition” value is 3.51%.
For `CCOC(=O)C1(Cc2ccc(OC)cc2)CCN(C(=O)CN2CCCCC2=O)CC1` the value was 25.1%; for `Cc1cc(=O)oc2ccc(OC(=O)CN3C(=O)c4cccc([N+](=O)[O-])c4C3=O)cc12`, 29.1%; for `Nc1ccc2c(c1)CC(=O)c1ccccc1S2`, -8.95%.
Turning to `O=C(Cc1ccc(F)cc1)OCC(=O)N1CCN(S(=O)(=O)c2ccc(Cl)cc2)CC1`, the “activity change, negative = inhibition” value was 0.759%.
Consider `Cc1ccc(/C=N/NC(=O)c2ccccn2)o1`, for which the activity change, negative = inhibition was 80.8% [at 8 µM].
For `CCCCC1Cc2[nH]c(=S)[nH]c(=O)c2C(c2ccc(F)cc2)O1` (centres undefined) the value was -17.5%; for `COc1ccc(C2CC(c3ccc(Br)cc3)=NN2C(=S)Nc2ccccc2)cc1` (centres undefined), 57% [at 16 µM]; for `Nn1cnnc1N/N=C\c1ccc(-c2ccccc2[N+](=O)[O-])o1`, -34.2%.
For `COc1ccc(O)c(C(c2c(C)[nH][nH]c2=O)c2c(C)[nH][nH]c2=O)c1` the value was -21.1%; for `COc1ccc(OCCNC(=O)/C=C/c2ccc([N+](=O)[O-])cc2)cc1`, -6.71%.
Regarding `CCCCCCCCNC(=O)c1cnccn1`, the “activity change, negative = inhibition” value was 33.2%.
Turning to `CCNC(=O)C1(C)CCN(C(=O)c2ccccc2F)C1` (centres undefined), the “activity change, negative = inhibition” value is 11.9%.
For `COc1ccc(-c2cn(CC[C@@H]3CC[C@H](NC(=O)Cc4ccccn4)[C@@H](CO)O3)nn2)cc1` the value was 12.4%; for `CC1CCN(CCOc2ccc(OCc3ccccc3)cc2)CC1`, 61.3%.

The record behind these values is PubChem BioAssay.
